Experimental findings from PubChem BioAssay (Tox21) are described below.

Test [1] in a line: qHTS assay to identify small molecule antagonists of the glucocorticoid receptor (GR) signaling pathway - cell viability counter screen (AID 720693; further: nearly all actives have a fitted effect of over 55% in size). (In general: Quantitative high-throughput screening tests each substance at several concentrations.)
The nature of test [2]: qHTS assay for identifying genotoxic compounds that show differential cytotoxicity against isogenic chicken DT40 cell lines with known DNA damage response pathways - wild type cell line (AID 743012). Further: nearly all actives have a fitted effect of over 60% in size. Further: potency means the concentration at half of the fitted maximal effect. The essentials: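 Cells (DT40 wild type, 300/well) are treated with DMSO-dissolved compounds after a ~0.5 h pre-incubation and kept 40 h at 37 C/5% CO2. Viability is then measured by CellTiter-Glo luminescence following 30 min at room temperature.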

Test [3] is described as follows: qHTS assay for identifying genotoxic compounds that show differential cytotoxicity against isogenic chicken DT40 cell lines with known DNA damage response pathways - Rev3 mutant cell line (AID 743014). Further: nearly all actives have a fitted effect of over 55% in size. Further: potency means the concentration at half of the fitted maximal effect.
The nature of test [4]: qHTS assay for identifying genotoxic compounds that show differential cytotoxicity against isogenic chicken DT40 cell lines with known DNA damage response pathways - Rad54/Ku70 mutant cell line (AID 743015). Further: nearly all actives have a fitted effect of over 60% in size. Further: potency means the concentration at half of the fitted maximal effect.
Test [5] is described as follows: qHTS assay to identify small molecule antagonists of the androgen receptor (AR) signaling pathway - cell viability counter screen (AID 743033; further: nearly all actives have a fitted effect of over 45% in size; further: potency means the concentration at half of the fitted maximal effect).
The nature of test [6]: qHTS assay to identify small molecule antagonists of the androgen receptor (AR) signaling pathway using the MDA cell line - cell viability counter screen (AID 743041; further: nearly all actives have a fitted effect of over 45% in size). The essentials:
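Cells were plated at 3,000 per well and left 5 h. Compounds in DMSO were then pinned in, followed by R1881. After 16 h at 37C, CellTiter-Fluor fluorescence gave viability.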

In test [7] the target is Androgen receptor (Homo sapiens) (UniProt P10275). As to the kind of experiment: qHTS assay to identify small molecule antagonists of the androgen receptor (AR) signaling pathway (AID 743035; active means well fitted inhibition curve with a large enough effect in the signal ratio in the repeat runs, not every such curve was filed as active; the % refers to the signal ratio). The essentials:
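Antagonism is scored as loss of R1881-driven beta-lactamase reporter expression in HEK293 cells carrying the reporter under a UAS element, after 16 h co-treatment at 37C and a 2 h room-temperature FRET substrate read.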

Test [8] has the same target. As to the kind of experiment: qHTS assay to identify small molecule agonists of the androgen receptor (AR) signaling pathway (AID 743036; active means well fitted activation curve with a large enough effect in the signal ratio in the repeat runs, with a control signal flat, not every such curve was filed as active; the % refers to the signal ratio). Put shortly:
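Screening used 2,000 AR-bla HEK293 cells per well, treated 16 h at 37C with test compounds in DMSO alongside positive and DMSO-only controls; beta-lactamase activity was then read by LiveBLAzer B/G FRET fluorescence after 2 h at room temperature.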

The target is the same in test [9]. Nature of the test: qHTS assay to identify small molecule agonists of the androgen receptor (AR) signaling pathway using the MDA cell line (AID 743040; further: nearly all actives have a fitted effect of over 20% in size). The essentials: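 Cells plated, 5 h at 37C/0% CO2; compound or DMSO pinned; 16 h at 37C; ONE-Glo added; luminescence measured after 30 min at room temperature. Reporter line: MDA-kb2 with MMTV-luciferase responsive to AR and GR.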

The target is the same in test [10]. As to the kind of experiment: qHTS assay to identify small molecule antagonists of the androgen receptor (AR) signaling pathway using the MDA cell line (AID 743042; further: nearly all actives have a fitted effect of over 55% in size). Put shortly: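 Antagonist mode: compounds plus R1881 agonist added to MDA-kb2 AR-luc cells, incubated 16 h at 37C. Luciferase reporter luminescence quantified, with multiplexed CellTiter-Fluor readout for cell viability.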

The structures appear in SMILES notation. Where “and” joins values, the source holds several entries; their conditions need not be identical. Equal values may be shown once. Records with an inconclusive call do not appear. Where a structure was tested more than once in an assay, its records may differ in their call. Calls of active or inactive are those of the source. Unless noted, the call rests on the fitted dose curve; in most records, active means well fitted curve in the direction sought with a large enough effect in the repeat runs; inconclusive means weak or mixed curves; inactive means no such curve, though single readings can be large; an effect the other way counts as inactive or inconclusive.

Chain of Androgen receptor (Homo sapiens) (P10275 whole entry, looked up): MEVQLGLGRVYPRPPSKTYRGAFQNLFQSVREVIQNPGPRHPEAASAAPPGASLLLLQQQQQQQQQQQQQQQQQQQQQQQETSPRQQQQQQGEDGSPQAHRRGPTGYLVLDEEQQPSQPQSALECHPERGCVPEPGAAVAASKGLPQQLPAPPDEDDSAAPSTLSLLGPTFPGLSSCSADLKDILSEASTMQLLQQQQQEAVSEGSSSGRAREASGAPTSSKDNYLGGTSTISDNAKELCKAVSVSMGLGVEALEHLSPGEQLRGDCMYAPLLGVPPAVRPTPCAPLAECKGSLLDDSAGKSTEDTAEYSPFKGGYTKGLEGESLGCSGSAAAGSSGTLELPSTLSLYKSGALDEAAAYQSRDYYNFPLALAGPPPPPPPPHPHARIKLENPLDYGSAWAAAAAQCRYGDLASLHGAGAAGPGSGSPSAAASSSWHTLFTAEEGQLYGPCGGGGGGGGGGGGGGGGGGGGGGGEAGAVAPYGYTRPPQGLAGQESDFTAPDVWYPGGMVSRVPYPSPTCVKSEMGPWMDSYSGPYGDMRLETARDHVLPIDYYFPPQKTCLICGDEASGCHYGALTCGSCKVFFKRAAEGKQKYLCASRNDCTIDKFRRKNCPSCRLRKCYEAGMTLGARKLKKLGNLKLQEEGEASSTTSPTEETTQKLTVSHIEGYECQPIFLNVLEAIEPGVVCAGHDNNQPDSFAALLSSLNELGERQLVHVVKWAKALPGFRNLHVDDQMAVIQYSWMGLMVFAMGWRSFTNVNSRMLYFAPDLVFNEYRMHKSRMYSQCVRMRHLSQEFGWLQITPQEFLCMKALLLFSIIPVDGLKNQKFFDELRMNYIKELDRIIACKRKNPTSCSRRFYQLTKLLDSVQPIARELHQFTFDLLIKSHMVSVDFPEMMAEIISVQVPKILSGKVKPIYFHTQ

Turning to `CCCCCC1=CCCC1=O`, the result in test [1] was inactive. For the same compound, the Potency entry in [2], in test [3], in test [4], in [5] and in [6] was “inactive” throughout.
`COCCCOc1ccnc(CS(=O)c2nc3ccccc3[nH]2)c1C` (centres undefined): the outcome in test [1] was inactive. Moreover, the Potency in test [2] is 23.7 µM (active) and 15.3 µM (active); in test [3] it was 29.8 µM (active) and 24.2 µM (active); in [4], 13.3 µM (active) and 19.3 µM (active). The Potency entry in test [5] and in test [6] was “inactive” in each case.
Consider `O=C(O)c1cc(=O)c2c(OCC(O)COc3cccc4oc(C(=O)O)cc(=O)c34)cccc2o1`, for which, in [1], the compound was called inactive. Also, the Potency result in test [2], in [3], in [4], in [5] and in test [6] was “inactive” in each case.
Take `O=C1CCC(N2C(=O)c3ccccc3C2=O)C(=O)N1` (centres undefined): the outcome in test [1] was inactive. Further, the Potency entry in [2], in [3], in test [4], in test [5] and in test [6] was “inactive” each time.
As for `CN(C)CCOCCN(C)C`, in test [1], the call was inactive. Besides, the Potency entry in test [2], in test [3], in test [4], in [5] and in test [6] was “inactive” each time.
Consider `O=C(O)c1ccccc1C(c1ccc(O)cc1)c1ccc(O)cc1`, for which the outcome in [1], in test [7] and in test [10] was inactive. In addition, the Potency entry in [2], in test [3], in [4], in test [5], in test [8] and in test [9] was “inactive” throughout. In addition, in test [6], the Potency result was “inactive”.
As for `CC(C)c1ccc(S(=O)(=O)O)cc1`, the outcome in [1] was inactive. Further, the Potency result in test [2], in test [3], in [4], in test [5] and in [6] was “inactive” throughout.
For `CCCCCCCCCCCCCCO`, the outcome in [1] was inactive. Also, the Potency result in test [2], in test [3], in test [4], in test [5] and in [6] was “inactive” in each case.
In the case of `c1c[nH]cn1`, in test [1], the call was inactive. Further, the Potency entry in test [2], in test [3], in test [4], in test [5] and in [6] was “inactive” each time.
For `Nc1ccccc1[N+](=O)[O-]`, the compound was classed as inactive in test [1]. In addition, the Potency entry in [2], in test [3], in test [4], in test [5] and in test [6] was “inactive” each time.
As for `C[C@H]1C[C@H]2[C@@H]3CCC4=CC(=O)C=C[C@]4(C)[C@@]3(F)[C@@H](O)C[C@]2(C)[C@@]1(O)C(=O)CO`, the compound was classed as inactive in test [1]. For the same compound, the Potency result in test [2], in test [5] and in test [6] was “inactive” each time. Also, the Potency in test [3] is 27.3 µM (active); in [4], “inactive and 68.6 µM (active)”.
Consider `Cc1occc(=O)c1O`, for which, in [1], the outcome was inactive. The Potency result in test [2], in [3], in [4], in [5] and in test [6] was “inactive” throughout.
On to `OCCOCCN1CCN(C2=Nc3ccccc3Sc3ccccc32)CC1`, for which, in test [1], the outcome was inactive. The Potency was 29.8 µM (active) and 8.41 µM (active) in [2]; 26.6 µM (active) and 9.44 µM (active) in test [3]; 26.6 µM (active) in test [4]; “inactive and 26.8 µM (active)” in test [5]. Besides, the Potency entry in test [6] was “inactive”.
In the case of `O=C(O)[C@H](O)[C@@H](O)[C@H](O)[C@H](O)CO`, in test [1], the compound was called inactive. In addition, the Potency entry in test [2], in test [3], in test [4], in test [5] and in test [6] was “inactive” in each case.
For the compound `CCCCCCCCCC`, in test [1], the compound was called inactive. The Potency entry in test [2], in test [3], in test [4], in [5] and in test [6] was “inactive” throughout.
As to `C/C=C1/CC2C=CC1C2` (centres undefined), the compound was called inactive in test [1]. The Potency result in test [2], in test [3], in test [4], in [5] and in test [6] was “inactive” in each case.
For `c1ccc2scnc2c1`, in [1], the compound was called inactive. Moreover, the Potency entry in test [2], in [3], in test [4], in test [5] and in [6] was “inactive” in each case.
As to `O=c1[nH]c(=O)n([C@H]2C[C@H](O)[C@@H](CO)O2)cc1Br`, in test [1], the compound was called inactive. Besides, the Potency result in [2], in test [5] and in [6] was “inactive” each time. For the same compound, in test [4], the Potency was 11.9 µM (active) and 24.7 µM (active).
Consider `O=C=NCCCCCCN=C=O`, for which the call in test [1] was inactive. Further, the Potency entry in test [2], in [3], in test [4], in [5] and in [6] was “inactive” each time.
Consider `CCCCCCCCCCCCOCCO`, for which the compound was called inactive in test [1] and in test [10]. For the same compound, the Potency entry in [4], in test [8], in test [9] and in [6] was “inactive” each time.
`CC1CCC2CC1C2(C)C` (centres undefined): the call in [1] was inactive. Moreover, the Potency entry in test [2], in test [3], in test [4], in [5] and in test [6] was “inactive” throughout.
As to `CCOC(=O)NNc1nncc2ccccc12`, the outcome in [1] was inactive. Moreover, the Potency entry in test [2], in test [3], in [4], in [5] and in [6] was “inactive” each time.
For the compound `CN(C)CCC(c1ccc(Cl)cc1)c1ccccn1` (centres undefined), in test [1], the result was inactive. For the same compound, the Potency result in [2], in test [3], in [4], in [5] and in test [6] was “inactive” throughout.
For the compound `CCCCC(CC)COC(=O)C(C#N)=C(c1ccccc1)c1ccccc1` (centres undefined), the compound was called inactive in test [1]. Moreover, the Potency in test [2] is 11.9 µM (active); in [4] it was 13.3 µM (active) and inactive. Also, the Potency result in test [3], in test [5] and in [6] was “inactive” in each case.
Regarding `O=C(OCCOCCOC(=O)c1ccccc1)c1ccccc1`, in [1], the outcome was inactive. In addition, the Potency entry in test [2], in test [4], in test [5] and in test [6] was “inactive” each time.
In the case of `COc1ccc(NC(C)=O)cc1N`, the outcome in test [1] was inactive. Moreover, the Potency entry in test [2], in test [3], in test [4], in test [5] and in [6] was “inactive” in each case.
`CCCCCCOCCO`: in test [1], the result was inactive. The Potency entry in test [2], in [3], in [4], in test [5] and in [6] was “inactive” in each case.
`C=CCOC(=O)c1ccccc1C(=O)OCC=C`: the result in [1] was inactive. Also, the Potency entry in test [2], in test [4], in test [5] and in test [6] was “inactive” throughout.
